± gives the standard deviation of the averaged measurements. The full ranking holds about 33,000 sequences; the median of “E-score (dimensionless, -0.5 to 0.5)” is about -0.046, and the highest 2% start at about 0.36. The entries come from a sample that favours the highest values as a whole.
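Also: protein at 200 nM in PBS on universal double-stranded arrays.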

The test deals with T1, SpTbr T-box DNA-binding domain (GST fusion).
T1 sequence: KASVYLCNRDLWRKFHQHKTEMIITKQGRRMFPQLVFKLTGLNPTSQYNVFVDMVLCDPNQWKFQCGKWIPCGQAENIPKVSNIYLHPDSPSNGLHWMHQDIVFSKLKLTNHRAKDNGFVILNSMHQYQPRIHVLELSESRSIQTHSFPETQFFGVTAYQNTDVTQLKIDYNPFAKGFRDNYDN
Description: PBM E-score of 8-mer (E-score (dimensionless, -0.5 to 0.5)); Tbr is Tbrain of the sea star Patiria miniata (Pm) or the sea urchin Strongylocentrotus purpuratus (Sp); higher = stronger binding preference. As to conditions: the construct has about 5 more residues each side. As for the experimental part: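 Universal protein-binding microarray (Agilent AMADID 016060, 60-bp probes with a 35-bp variable region) incubated with 200 nM GST-fused Strongylocentrotus purpuratus Tbr T-box DNA-binding domain (residues 362-554) in PBS pH 7.5. Scored for every ungapped 8-mer (given with its reverse complement) as E-score (range -0.5 to 0.5; >0.45 counts as bound) and Z-score of median probe intensity. Two replicate arrays (datasets 1 and 2).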
CAGCCAAC: the “PBM E-score of 8-mer” value turned out to be 0.106 ± 0.037.

ATTGCGAC: the “PBM E-score of 8-mer” value was -0.0335 ± 0.048.

Regarding CGAAGACC, the “PBM E-score of 8-mer” value is -0.109 ± 0.036.

Turning to ACGTTCAC, the “PBM E-score of 8-mer” value turned out to be 0.369 ± 0.0053.

Consider GAACACCA, for which the “PBM E-score of 8-mer” value stood at 0.104 ± 0.014.

Regarding ATCGCGAG, the “PBM E-score of 8-mer” value was 0.255 ± 0.0054.

With ACACCTGA, the “PBM E-score of 8-mer” value was determined as 0.4627 ± 0.0023.

As to CAATTGAG, the “PBM E-score of 8-mer” value amounted to -0.2 ± 0.036.

On to CCACCCTA, for which the “PBM E-score of 8-mer” value came out at 0.0825 ± 0.11.

For GGTTCAAA, the “PBM E-score of 8-mer” value is -0.343 ± 0.0085.

For the sequence AAGCGTGT, the “PBM E-score of 8-mer” value was 0.288 ± 0.012.

With CTCACTGC, the “PBM E-score of 8-mer” value was 0.0922 ± 0.076.

Turning to AGATTAGC, the “PBM E-score of 8-mer” value was 0.0489 ± 0.043.

On to AGCAGGTC, for which the “PBM E-score of 8-mer” value came to -0.0223 ± 0.011.

Turning to CATGTCGA, the “PBM E-score of 8-mer” value is -0.0673 ± 0.11.

Turning to AGTTAGAT, the “PBM E-score of 8-mer” value turned out to be -0.191 ± 0.0088.

As for ATTTGTGG, the “PBM E-score of 8-mer” value is 0.075 ± 0.012.

Take GACCTTGC: the “PBM E-score of 8-mer” value is -0.153 ± 0.0056.

With TACCACGA, the “PBM E-score of 8-mer” value is -0.00786 ± 0.00088.

As to CGTGTTAA, the “PBM E-score of 8-mer” value was 0.409 ± 0.0099.

Regarding ATCGACAG, the “PBM E-score of 8-mer” value amounted to 0.286 ± 0.005.

Consider ATCCACAC, for which the “PBM E-score of 8-mer” value amounted to 0.357 ± 0.0097.

Regarding AGCGCGAC, the “PBM E-score of 8-mer” value came out at 0.253 ± 0.026.

Consider AGCTAACG, for which the “PBM E-score of 8-mer” value amounted to 0.236 ± 0.016.

Regarding ATGTAGGG, the “PBM E-score of 8-mer” value was -0.355 ± 0.013.

Consider CGTTCACA, for which the “PBM E-score of 8-mer” value was determined as 0.418 ± 0.0069.

As for ATACCTTA, the “PBM E-score of 8-mer” value was 0.1245 ± 0.00057.

Consider CGCACAGC, for which the “PBM E-score of 8-mer” value is 0.122 ± 0.012.

AACGCCAT: the “PBM E-score of 8-mer” value is 0.199 ± 0.029.

On to GCGCGAGC, for which the “PBM E-score of 8-mer” value is 0.298 ± 0.053.

Take CGGTGTAG: the “PBM E-score of 8-mer” value was found to be 0.17 ± 0.083.

For the sequence CAGTGCGG, the “PBM E-score of 8-mer” value was 0.107 ± 0.0036.

Regarding AGCTACAA, the “PBM E-score of 8-mer” value was -0.161 ± 0.011.

As for GTGATAAC, the “PBM E-score of 8-mer” value is 0.395 ± 0.0074.

Turning to TCGCGCCA, the “PBM E-score of 8-mer” value was found to be 0.384 ± 0.009.

As for CCCCTTAG, the “PBM E-score of 8-mer” value is -0.184 ± 0.068.

Regarding ACATCCAG, the “PBM E-score of 8-mer” value is 0.11 ± 0.03.

Turning to AGGTGACC, the “PBM E-score of 8-mer” value was determined as 0.151 ± 0.0043.

On to GTGTTATA, for which the “PBM E-score of 8-mer” value was determined as 0.4 ± 0.034.

On to AATGTGTG, for which the “PBM E-score of 8-mer” value is 0.4245 ± 0.0035.

For CGCCACAG, the “PBM E-score of 8-mer” value stood at 0.0527 ± 0.03.

Regarding GGTGTGAC, the “PBM E-score of 8-mer” value came to 0.4822 ± 0.0041.

Turning to GATTCAGA, the “PBM E-score of 8-mer” value is -0.233 ± 0.061.

For CATGCCCC, the “PBM E-score of 8-mer” value is -0.219 ± 0.047.

For the sequence ATGGTCCG, the “PBM E-score of 8-mer” value amounted to -0.11 ± 0.029.

As for GCCGACAA, the “PBM E-score of 8-mer” value was 0.161 ± 0.014.

Turning to AAGTGAGG, the “PBM E-score of 8-mer” value came out at 0.2725 ± 0.0021.

For the sequence ACTGGAGA, the “PBM E-score of 8-mer” value is -0.123 ± 0.052.

With AAGTGGTG, the “PBM E-score of 8-mer” value was 0.205 ± 0.007.

Regarding ATTCTGTG, the “PBM E-score of 8-mer” value is -0.0566 ± 0.036.

Consider ATCACAAA, for which the “PBM E-score of 8-mer” value worked out at 0.106 ± 0.014.

Take ATTTGGGC: the “PBM E-score of 8-mer” value was found to be -0.181 ± 0.017.

Regarding GTGTTAAC, the “PBM E-score of 8-mer” value was determined as 0.4543 ± 0.0026.

For the sequence CACAAGGC, the “PBM E-score of 8-mer” value was determined as -0.114 ± 0.035.

On to AGTTCACC, for which the “PBM E-score of 8-mer” value is -0.00201 ± 0.066.

On to AAGTGACT, for which the “PBM E-score of 8-mer” value was 0.0603 ± 0.012.

For the sequence GCGTCGAC, the “PBM E-score of 8-mer” value came out at 0.114 ± 0.082.

Consider CTTAACAA, for which the “PBM E-score of 8-mer” value was 0.243 ± 0.0056.

Take AGCATCTG: the “PBM E-score of 8-mer” value was -0.116 ± 0.028.

CCACTGCG: the “PBM E-score of 8-mer” value was found to be 0.0281 ± 0.049.

In the case of GTGAGAAC, the “PBM E-score of 8-mer” value is 0.4469 ± 0.0042.

On to CGGAGCCA, for which the “PBM E-score of 8-mer” value turned out to be -0.164 ± 0.067.

For CGGTGCGA, the “PBM E-score of 8-mer” value was 0.339 ± 0.0046.

On to CGGCGCGA, for which the “PBM E-score of 8-mer” value is 0.3178 ± 0.00058.

With GTCAACAA, the “PBM E-score of 8-mer” value was 0.333 ± 0.0095.

In the case of CGTGTAAA, the “PBM E-score of 8-mer” value is 0.296 ± 0.027.

With ATTTCGCC, the “PBM E-score of 8-mer” value is -0.0532 ± 0.044.

As for CGGAATGC, the “PBM E-score of 8-mer” value was -0.214 ± 0.051.

With CCCAAATC, the “PBM E-score of 8-mer” value is -0.108 ± 0.11.

Turning to GTGTGCGA, the “PBM E-score of 8-mer” value came to 0.361 ± 0.0042.

Turning to CCTCGTAC, the “PBM E-score of 8-mer” value was -0.22 ± 0.0077.

On to ACTAGGCA, for which the “PBM E-score of 8-mer” value is -0.204 ± 0.036.

For the sequence GGGGCGCA, the “PBM E-score of 8-mer” value is -0.227 ± 0.038.

For GACCTTTA, the “PBM E-score of 8-mer” value is -0.242 ± 0.0044.

CTCACCGC: the “PBM E-score of 8-mer” value worked out at 0.0406 ± 0.0049.

ATTGAGGG: the “PBM E-score of 8-mer” value is -0.243 ± 0.003.

Turning to GTTCGCCA, the “PBM E-score of 8-mer” value was 0.158 ± 0.011.

CAGAGTTC: the “PBM E-score of 8-mer” value was -0.129 ± 0.032.

Consider AGAGAAAT, for which the “PBM E-score of 8-mer” value is -0.0136 ± 0.08.

For AAACTTGC, the “PBM E-score of 8-mer” value was determined as 0.102 ± 0.0067.

In the case of AGCACCTC, the “PBM E-score of 8-mer” value stood at 0.4014 ± 0.004.

In the case of AAGTGTCC, the “PBM E-score of 8-mer” value is 0.2466 ± 0.0019.

On to GCTTGTGA, for which the “PBM E-score of 8-mer” value amounted to 0.202 ± 0.074.

With GACGTTCC, the “PBM E-score of 8-mer” value came to -0.197 ± 0.016.

Turning to CGACTGCA, the “PBM E-score of 8-mer” value was -0.155 ± 0.0016.

AACCTCGA: the “PBM E-score of 8-mer” value came to -0.0446 ± 0.051.

Turning to AAATGTGT, the “PBM E-score of 8-mer” value was found to be 0.435 ± 0.0081.

Take AACAAGGT: the “PBM E-score of 8-mer” value was 0.271 ± 0.009.

Turning to AGCAAGAT, the “PBM E-score of 8-mer” value was -0.0318 ± 0.027.

As to AACGCATA, the “PBM E-score of 8-mer” value was 0.0089 ± 0.0093.

Consider ATTGACAC, for which the “PBM E-score of 8-mer” value was found to be 0.418 ± 0.0052.

Consider AAGTGAGA, for which the “PBM E-score of 8-mer” value came to 0.4 ± 0.018.

As to ACGTGTAG, the “PBM E-score of 8-mer” value was 0.133 ± 0.068.

On to GGGTGTAA, for which the “PBM E-score of 8-mer” value was determined as 0.386 ± 0.0076.

Regarding ATGCTTCG, the “PBM E-score of 8-mer” value was 0.0174 ± 0.071.

In the case of ACGGTGAT, the “PBM E-score of 8-mer” value is 0.115 ± 0.028.

CCAATAAC: the “PBM E-score of 8-mer” value was -0.0379 ± 0.13.

Turning to AAGTGTTG, the “PBM E-score of 8-mer” value was 0.422 ± 0.02.

Regarding AGCACTTG, the “PBM E-score of 8-mer” value came out at 0.168 ± 0.018.

Take ACGCCCAA: the “PBM E-score of 8-mer” value came out at -0.049 ± 0.13.

In the case of AGTCACAC, the “PBM E-score of 8-mer” value was 0.457 ± 0.0049.

With CCGGTGTC, the “PBM E-score of 8-mer” value was 0.18 ± 0.047.

In the case of GTCAAGGA, the “PBM E-score of 8-mer” value worked out at -0.0692 ± 0.085.

On to TACCTACA, for which the “PBM E-score of 8-mer” value was -0.24 ± 0.016.

As for ATTTAAAT, the “PBM E-score of 8-mer” value is -0.06656 ± 0.00039.

For the sequence CCACCTGC, the “PBM E-score of 8-mer” value came to 0.269 ± 0.0095.

In the case of AAAAGGTT, the “PBM E-score of 8-mer” value was -0.0952 ± 0.076.

Turning to ATTTCGCG, the “PBM E-score of 8-mer” value stood at 0.389 ± 0.016.

Take ATCGCCTC: the “PBM E-score of 8-mer” value was 0.169 ± 0.061.

The values are drawn from the supplement of paper PMC4166925.
